SNCA viab count = cell viability loss counter-screen; Potency, µM (titrated, usually from 57.1 µM), hits mostly cytotoxic; 0.12% of 150,000 active; HEK-293-SNCA-luc viability, GF-AFC fluorescence, 24 h; AID 1671193; also: nearly all actives have a fitted effect of over 30% in size
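HEK-293-SNCA-luc cells (1500/well) plated 24 h, then exposed 24 h to a dilution series; GF-AFC added 30 min at 37C, fluorescence 405/540 nm; normalised to medium-only and DMSO wells, Hill fit.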
HEK293 tox = HEK 293 cell cytotoxicity | 6.6% of 94,000 active | HEK 293 viability, ATP luminescence (CellTiter-Glo), 48-72 h | Potency, µM (doses to about 115 µM), hits mostly inhibitors; also: nearly all actives have a fitted effect of over 60% in size
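250 HEK 293 cells/well; compound by pintool; incubated 48 or 72 hr at 37 degree Celsius; CellTiter-Glo added, 10 min RT, luminescence imaged.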
NIH3T3 tox = cytotoxic compounds in NIH 3T3 cells | NIH 3T3 viability, CellTiter-Glo ATP luminescence, 48-72 h | Potency, µM (series often up to 96.7 µM), actives largely listed as inhibitors | 4.3% of 94,000 active | AID 1345082; also: nearly all actives have a fitted effect of over 55% in size
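Mouse fibroblast NIH 3T3 cells, 400 per well, received compound via pintool and were incubated for 48 or 72 hr prior to CellTiter-Glo ATP luminescence measurement.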
FLuc inh = Photinus pyralis luciferase inhibition | AID 1347043 | P08659 | Potency, µM (top dose mostly 115 µM), actives largely listed as inhibitors | purified P. pyralis luciferase, luminescence, biochemical | 2.5% of 76,000 active; also: nearly all actives have a fitted effect of over 65% in size
Target sequence (P08659 whole entry, looked up): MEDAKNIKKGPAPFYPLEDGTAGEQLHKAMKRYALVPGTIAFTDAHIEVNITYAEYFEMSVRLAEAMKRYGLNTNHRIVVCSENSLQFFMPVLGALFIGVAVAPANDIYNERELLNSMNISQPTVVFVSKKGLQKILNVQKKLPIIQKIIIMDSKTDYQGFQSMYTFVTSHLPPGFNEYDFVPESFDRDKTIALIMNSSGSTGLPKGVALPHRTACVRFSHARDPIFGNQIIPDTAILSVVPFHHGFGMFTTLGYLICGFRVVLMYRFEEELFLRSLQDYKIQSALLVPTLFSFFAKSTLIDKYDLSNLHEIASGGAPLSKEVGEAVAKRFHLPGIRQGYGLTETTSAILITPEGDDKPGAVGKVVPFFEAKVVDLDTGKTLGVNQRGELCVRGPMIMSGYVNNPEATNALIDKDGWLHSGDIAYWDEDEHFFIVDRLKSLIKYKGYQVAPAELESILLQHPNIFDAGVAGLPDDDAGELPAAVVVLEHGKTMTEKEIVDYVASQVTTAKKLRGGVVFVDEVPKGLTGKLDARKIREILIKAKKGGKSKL
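Cell-free enzyme assay, 10nM P. pyralis luciferase, luciferin and ATP each at 10uM. Inhibition profiled over a 6-point titration, read as luminescence.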
SNCA expr inhib = SNCA gene expression inhibition | HEK-293 SNCA-luciferase knock-in, luminescence, 24 h | Potency, µM (doses to about 57.2 µM), hits mostly inhibitors | 0.17% of 140,000 active; also: nearly all actives have a fitted effect of over 45% in size
IP6K1 inhibitor = inhibitors of human IP6K1; Q92551; activity change, % (series mostly up to about 58 µM); IP6K1 kinase, ADP-Glo luminescence, 2 h; stronger effect = lower value; 0.81% of 140,000 active; in the data active = activity change below about -25%
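ADP-Glo luminescence measures ADP made by human IP6K1 during a 2 h RT reaction with ATP/IP6 (mix at 1.3 mM/130 uM); top library doses 57.5 and 19.1 uM final.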
Numbers stand for hits; – = inactive; ? = inconclusive; · = no result given; [ ] = remark or other dose. A selection: hits, their analogues and other compounds. The true share with any hit is near 7.3%. Unless noted, calls follow the shape of the dose curve; as a rule, active = well fitted curve in the direction sought with a large enough effect; inconclusive = small, poorly fitted or top-dose-only effect, or another doubt; inactive = no such curve, though single readings can be large; an effect the other way counts as inactive or inconclusive.

SMILES	SNCA viab count	HEK293 tox	NIH3T3 tox	FLuc inh	SNCA expr inhib	IP6K1 inhibitor
Cc1noc(C2CCCCCN2C(=O)c2ccoc2)n1 (configuration not stated)	–	–	–	–	?	–
CCN1CCC2(Cc3ccccc3CN(C(=O)Cc3ccc(OC)cc3)C2)C1 (configuration not stated)	–	–	–	·	–	–
O=C(CC1C(=O)NCCN1CC(c1ccccc1)c1ccccc1)NCc1ccco1 (configuration not stated)	–	–	–	–	–	–
COc1ccc(N2CCN(C3CCCN(Cc4cc(=O)[nH]c(=O)[nH]4)C3)CC2)cc1 (configuration not stated)	–	–	–	–	–	–
Cn1nccc1-c1cc2c(ccn2C)c(C(=O)NCc2cccnc2)n1	–	–	28µM	–	–	–
c1cc2nnc(C3CCC3)n2nc1NCC1CCCO1 (configuration not stated)	–	–	?	–	–	–
Cn1cnc(C(=O)N2CCC(Cc3ccc(C(=O)N4CCOCC4)cc3)CC2)c1	–	–	–	–	–	–
CSc1ccc(-c2cccc(CN3CCC(N[S+](=O)([O-])CCC(F)(F)F)CC3)c2)cc1	·	–	?	·	·	–
O=C(NCc1cccc(Cl)c1)c1noc(-c2ccc(F)cc2)n1	–	?	25.1µM	–	?	–
Cc1nn(-c2ccccc2)c2c1C(C1CC1)N(CC1CN(C(=O)Cc3ccccc3)C1)C2=O (configuration not stated)	·	?	?	·	·	–
O=C(NC1CCc2n[nH]c(=O)n2CC1)c1ccc2nc[nH]c2c1 (configuration not stated)	–	?	–	–	–	–
O=c1n(-c2ccc(F)cc2F)nc2n1CCN(Cc1ccc(F)cc1)C2	–	50.1µM	?	–	–	–
O=C(CN1C(=O)C2(CCCCC2)C1c1ccccc1)N1CCOCC1 (configuration not stated)	–	–	?	·	–	–
COc1cccc(C(=O)N2CCCN(c3cc(-c4ccc(C)c(C)c4)[nH]n3)CC2)c1OC	–	40µM	?	–	–	–
COc1ccc(C(=O)N2CCN(c3cc(-c4ccc(F)cc4)[nH]n3)CC2)cc1OC	–	?	?	–	–	–
CN(C)c1nccnc1OC1CCN(C(=O)c2ccoc2)C1 (configuration not stated)	–	–	–	39.8µM	–	–
CCCc1cc(N2CCC(NCc3cc(F)c(F)c(F)c3)CC2)nc(C)n1	–	50µM	?	–	–	–
CCNC(=O)c1coc(COc2ccc3c(c2)C(c2cccc(F)c2)N(C(=O)C(C)C)CC3)n1 (configuration not stated)	–	40µM	?	–	–	–
CCCC(=O)N1Cc2ccccc2CC2(CCCN(C)C2)C1 (configuration not stated)	–	89.1µM	?	·	–	–
COc1ccc(OC)c(CNC(=O)c2cccc3c2CCN3C(=O)c2ccc(F)cc2)c1	–	?	?	–	–	–
O=c1n(-c2ccc([N+](=O)[O-])cc2)nc2n1CCN(Cc1ccccc1)C2	–	28.2µM	?	–	–	–
O=C(Nc1ccc(Cl)cc1)N1CCN(c2ccc3nnc(C4CC4)n3n2)CC1	·	35.5µM	22.4µM	·	·	–
CN1CCC2(C1)CN(CC1CC1)c1ccc(C(=O)NC3CCCCC3)cc12 (configuration not stated)	–	89.1µM	79.4µM	–	–	–
CC(C)NC(=O)N[C@H]1C[C@@H](Cc2cc(CN(C)c3ccccc3)on2)C1(C)C	–	?	?	–	–	–
O=C(Cn1cccc1-c1nc(-c2ccccc2)no1)NCCCc1ccccc1	–	44.7µM	–	–	–	–
SMILES	SNCA viab count	HEK293 tox	NIH3T3 tox	FLuc inh	SNCA expr inhib	IP6K1 inhibitor
COCCN1C(=O)[C@@H]2C[C@@H](CN2Cc2ccc(C(F)(F)F)cc2)Oc2ccccc21	–	79µM	?	–	?	–
CN(Cc1cnn(-c2ccc(F)cc2)c1)c1cc(C2CC(O)C2)ncn1 (configuration not stated)	–	28µM	?	–	–	–
COc1ccc(NC(=O)Cn2c(-c3ccc(F)cc3)nc(C)c(CCO)c2=O)cc1Cl	?	35µM	?	–	–	–
CSc1ccc(-c2cccc(CN3CCC(NC(=O)c4cccc(Cl)c4)CC3)c2)cc1	·	–	–	·	·	–
COc1ccc(-c2nnc(C[C@@H]3C[C@@H](C(C)C)[C@H](CNc4ccccn4)C=C3C)o2)cc1	?	25.1µM	35.5µM	–	?	–
O=c1[nH]c(N2CCOCC2)nc2c1CCN(Cc1ccc(F)cc1F)CC2	–	–	–	–	–	–
CCc1nc2c(c(-c3ccc(Cl)cc3)n1)CN([S+](=O)([O-])c1cccc(C(F)(F)F)c1)CC2	–	–	–	–	?	–
CCOc1ccccc1C1NC(=O)N(CC(=O)Nc2cccc(OC)c2)C2=C1C(=O)OC2 (configuration not stated)	–	–	–	–	–	–
COc1ccc(NC(=O)CCC2CCCN(C(=O)C3=C(C)OCCO3)C2)cc1Cl (configuration not stated)	–	?	–	–	–	–
CC1CCN(C(=O)CC(c2ccc(Cl)cc2)c2cn(C)c3ccccc23)CC1 (configuration not stated)	–	?	?	–	–	–
O=C(NCc1ccccc1)c1nc2c(o1)CCN(Cc1ccc(F)cc1F)CC2	–	100µM	71µM	–	–	–
CN1C[C@H](C(=O)NCCOc2ccccc2)C[C@H]1c1cccc(C(F)(F)F)c1	–	100µM	?	–	–	–
Fc1ccc2c(c1)nc1n2[C@@H](CNC2CCC2)COC1	–	?	71µM	–	–	–
Cc1ccc(C(=O)NCc2nnc3cc(-c4nc(C(C)C)no4)ccn23)cc1	–	–	–	–	–	–
CCN1CCN(C(=O)c2cn3cc(-c4cccc(OC)c4)sc3n2)CC1	–	?	?	·	–	–
C#CCNC(=O)c1cc(-c2ccc(Cl)cc2)nc2c1cnn2C	–	89µM	?	·	–	–
COC(=O)[C@@H]1Cc2c([nH]c3ccccc23)[C@H]2C[C@@H](NCCN3CCOCC3)C[C@@H](c3ccc(OC(F)(F)F)cc3)N21	–	25.1µM	22.4µM	–	–	–
O=C(C1CCOC1)N1CC(Oc2cccc(-c3nc(-c4ccccc4)no3)c2)C1 (configuration not stated)	–	?	?	44.7µM	–	–
CC(=O)Nc1cccc(-c2n[nH]c3c2CC(=O)N(CCOc2ccccc2)C3)c1	–	?	35µM	–	–	–
O=C(Nc1cnc(-c2ccc(C(F)(F)F)cc2)nc1)C1CCOC1 (configuration not stated)	–	?	?	18µM	–	–
CCNC(=O)c1ccc2c(c1)sc1nc(-c3cccc(OC)c3)cn12	–	·	·	·	–	–

Screening data deposited in PubChem BioAssay by National Center for Advancing Translational Sciences (NCATS).
